Consider 36 compounds from PubChem BioAssay (NCATS).

Inconclusive results are not listed. Entries that show only a call come without a potency. The source made the active and inactive calls. Calls follow the shape of the dose curve; as a rule, active = well fitted curve in the direction sought with a large enough effect; inconclusive = small, poorly fitted or top-dose-only effect, or another doubt; inactive = no such curve, though single readings can be large; an effect the other way counts as inactive or inconclusive.

For assay [1], the target named is Tyrosine-protein kinase Yes (Homo sapiens) (UniProt P07947). The assay is described as follows: qHTS for small molecule inhibitors of Yes1 kinase: Primary Screen (AID 686947). Also: nearly all actives have a fitted effect of over 60% in size. Also: potency is read from the fitted curve at half-maximal effect. Summed up:
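ADP-Glo luminescence readout; final 4 nM Yes1, 0.1 mM ATP, 0.3 mg/mL poly(E4Y), Tris pH 7.5, MgCl2, DTT, Brij-35. 20 min compound preincubation, 60 min reaction at RT. Normalized to DMSO wells with and without enzyme.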
In general terms: qHTS replaces the single test concentration by a dilution series.

Assay [2] is described as follows: qHTS for small molecule inhibitors of Yes1 kinase: Counter Assay (AID 686950).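 Also: no kinase present so only ADP-Glo detection of a fixed ADP amount is tested; luminescence from ADP-Glo reporting ADP in a fixed ATP and ADP mixture; series mostly up to about 77 µM.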 The gist of the method: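 Enzyme-free detection counter-screen: compounds preincubated 20 min in buffer, then 0.08 mM ATP plus 0.02 mM ADP added for 60 min at room temperature; ADP-Glo luminescence. Buffer 50 mM Tris pH 7.5, 10 mM MgCl2, 150 mM NaCl; normalized to ATP+ADP and ATP-only controls.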

Chain of Tyrosine-protein kinase Yes (Homo sapiens) (P07947 whole entry, looked up): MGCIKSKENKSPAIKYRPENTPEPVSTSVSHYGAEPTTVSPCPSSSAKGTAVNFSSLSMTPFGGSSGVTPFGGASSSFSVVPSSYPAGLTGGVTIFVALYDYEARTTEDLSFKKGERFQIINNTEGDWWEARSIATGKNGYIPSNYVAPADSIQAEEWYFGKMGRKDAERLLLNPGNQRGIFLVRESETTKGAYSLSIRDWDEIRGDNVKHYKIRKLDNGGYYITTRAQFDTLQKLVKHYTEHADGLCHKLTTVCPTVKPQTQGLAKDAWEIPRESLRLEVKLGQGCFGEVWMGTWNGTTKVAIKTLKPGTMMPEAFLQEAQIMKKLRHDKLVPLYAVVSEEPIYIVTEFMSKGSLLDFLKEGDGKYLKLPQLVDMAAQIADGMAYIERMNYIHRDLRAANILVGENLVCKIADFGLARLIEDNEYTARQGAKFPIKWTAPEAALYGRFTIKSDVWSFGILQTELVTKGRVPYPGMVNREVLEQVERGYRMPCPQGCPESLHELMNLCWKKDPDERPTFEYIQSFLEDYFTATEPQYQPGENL

With `CS(=O)(=O)CCN(CC#N)Cc1ccc(-c2ccc3ncnc(Nc4ccc(OCc5cccc(F)c5)c(Cl)c4)c3c2)o1`, in assay [1], the Potency result was “inactive”. Besides, the result in assay [2] was inactive.
Regarding `Nc1ccc(C#Cc2cncnc2Nc2ccc(OCc3cccc(F)c3)c(Cl)c2)cc1`, in assay [1], the Potency entry is “inactive”. Further, in assay [2], the result was inactive.
Consider `O=C(OC1CNC(C#Cc2cc3ncnc(Nc4ccc5c(cnn5Cc5ccccc5)c4)c3s2)C1)N1CCOCC1` (configuration not stated), for which, in assay [1], the Potency was 1.04 µM (active). The outcome in assay [2] was inactive.
The like results for `CC1=C(C(=O)Nc2ccc3n[nH]c(C)c3c2)C(c2ccc(C(F)(F)F)cc2)CC(=O)N1` (configuration not stated) were, in that order, 6.54 µM (active) and “inactive”.
Consider `Nc1ncnc2occ(-c3ccc(NC(=O)Nc4cccc(C(F)(F)F)c4)cc3)c12`, for which the Potency in assay [1] was 1.64 µM (active). Also, the outcome in assay [2] was inactive.
For `O=C1Nc2ccccc2C1=C1CCc2cc(O)ccc21` the same measures were 9.23 µM (active) and “inactive”.
For `COc1cccc(-n2ncc3c(NN=Cc4ccc(S(C)(=O)=O)cc4)ncnc32)c1` the same measures were 0.0923 µM (active) and “inactive”.
As for `CN(C)CCCn1c(-c2nonc2N)nc2cnccc21`, in assay [1], the Potency result is “inactive”. For the same compound, the call in assay [2] was inactive.
For the compound `Fc1ccc(-c2nn3ccccc3c2-c2ccncc2)cc1`, in assay [1], the Potency is 23.2 µM (active). The call in assay [2] was inactive.
For the compound `COc1cccc(Nc2nccc(-c3cnn4ncccc34)n2)c1`, the Potency result in assay [1] was “inactive”. For the same compound, in assay [2], the call was inactive.
In the case of `FC(F)(F)CNc1nccc(-c2cnn3ncccc23)n1`, the Potency result in assay [1] is “inactive”. Further, in assay [2], the outcome was inactive.
In the case of `CCn1c(-c2nonc2N)nc2ccc(F)cc21`, the Potency entry in assay [1] was “inactive”. In addition, the compound was called inactive in assay [2].
For `CS(=O)(=O)Nc1ccc(N=Cc2c(O)[nH]c3ccccc23)cc1`, the Potency in assay [1] was 3.68 µM (active). For the same compound, the call in assay [2] was inactive.
The like results for `CCN(CC)S(=O)(=O)c1ccc(OC)c(Nc2ncc(-c3ccccc3)o2)c1` were, in that order, 0.654 µM (active) and “inactive”.
For `FC(F)(F)c1cccc(-c2nn3ncccc3c2-c2ccnc(Nc3ccc4c(c3)OCCO4)n2)c1` the same measures were 0.412 µM (active) and “inactive”.
As for `CS(=O)(=O)CCNCc1ccc(-c2ccc3ncnc(Nc4ccc(OCc5ccccc5)c(C(F)(F)F)c4)c3c2)o1`, the Potency entry in assay [1] is “inactive”. Further, in assay [2], the outcome was inactive.
With `COc1cc2c(cc1Nc1nc(N3CCc4ccccc43)c3cc[nH]c3n1)N(C(=O)CN(C)C)CC2`, the Potency result in assay [1] was “inactive”. For the same compound, the call in assay [2] was inactive.
Turning to `CN(C)c1cc2c(Nc3ccc4nc(Cc5ccccc5)[nH]c4c3)ncnc2cn1`, the Potency in assay [1] is 0.412 µM (active). In addition, in assay [2], the compound was called inactive.
For the compound `COc1cccc(-n2ncc3c(NN=Cc4ccc(C(=O)NCCN(C)C)cc4)ncnc32)c1`, the Potency in assay [1] is 0.0207 µM (active). The result in assay [2] was inactive.
For `Cc1ccc(Nc2ccnc(Nc3cccc(C(N)=O)c3)n2)cc1O` the same measures were 0.0292 µM (active) and “inactive”.
The like results for `COC(=O)Nc1nc2ccc(Oc3ccc(NC(=O)Nc4cc(C(F)(F)F)ccc4F)cc3)cc2s1` were, in that order, “inactive” and “inactive”.
For `NS(=O)(=O)c1ccc(Nc2cc(-c3cccc(O)c3)[nH]n2)cc1` the same measures were 23.2 µM (active) and “inactive”.
On to `COc1cc2ncn(-c3cc(OCc4ccccc4Cl)c(C(N)=O)s3)c2cc1OC`, for which, in assay [1], the Potency is 5.19 µM (active). For the same compound, the compound was called inactive in assay [2].
On to `COc1cc(C)c(NC(=O)CN(C)C)cc1Nc1nc(Nc2cccc(F)c2C(N)=O)c2cc[nH]c2n1`, for which, in assay [1], the Potency entry is “inactive”. Further, the outcome in assay [2] was inactive.
As to `CN1CCC(n2cnc(-c3ccc(F)cc3)c2-c2ccnc(NCCO)n2)CC1`, the Potency result in assay [1] is “inactive”. The result in assay [2] was inactive.
`CN(c1ccc(NC(=O)Nc2c(Cl)cccc2Cl)cc1)c1ccnc(Nc2cccc(CS(C)(=O)=O)c2)n1`: the Potency in assay [1] was 1.46 µM (active). In addition, in assay [2], the compound was called inactive.
The like results for `CCS(=O)(=O)c1ccc(OC)c(Nc2ncc(-c3cccc(OC)c3)o2)c1` were, in that order, 0.13 µM (active) and “inactive”.
For `COc1ccc(-c2nn3ncccc3c2-c2ccnc(Nc3ccc(Cl)c(C(F)(F)F)c3)n2)cc1` the same measures were 3.68 µM (active) and “inactive”.
With `Nc1nccc(C#Cc2cncnc2Nc2ccc(OCc3cccc(F)c3)c(Cl)c2)n1`, the Potency entry in assay [1] was “inactive”. The compound was classed as inactive in assay [2].
As for `CCn1c(-c2nonc2N)nc2cncc(C(=O)N3CCNCC3)c21`, in assay [1], the Potency was 1.46 µM (active). In addition, the call in assay [2] was inactive.
With `CCS(=O)(=O)c1ccc(OC)c(Nc2ncc(-c3cccc(F)c3)o2)c1`, the Potency in assay [1] was 0.146 µM (active). Further, in assay [2], the result was inactive.
The like results for `Fc1ccc(-c2ncn(C3CCNCC3)c2-c2ccnc(Oc3cccc(C(F)(F)F)c3)n2)cc1` were, in that order, “inactive” and “inactive”.
On to `N#Cc1ccc2c(-c3ccnc(NC4CC4)n3)c(-c3ccc(F)cc3)nn2c1`, for which, in assay [1], the Potency was 26 µM (active). In assay [2], the result was inactive.
The like results for `COc1ccc2cc(-c3c(-c4ccncc4)nc(-c4ccc(S(C)=O)cc4C)n3C)ccc2c1` (configuration not stated) were, in that order, 1.64 µM (active) and “inactive”.
The like results for `Cc1ccc(C(=O)NC(C)C)cc1-c1ccc(C(=O)NCC2CC2)cc1` were, in that order, “inactive” and “inactive”.
The like results for `CCS(=O)(=O)c1ccc(OC)c(Nc2ncc(-c3cccc(-c4ccccc4F)c3)o2)c1` were, in that order, 0.463 µM (active) and “inactive”.
